From PubChem BioAssay (NCATS) come the findings set out here.

SMILES strings stand for the structures. Records with an inconclusive call do not appear. A call without a number means that no potency is given here. Active and inactive are the calls of the source. Calls follow the shape of the dose curve; as a rule, active = well fitted inhibition curve with a large enough effect; inconclusive = small, poorly fitted or top-dose-only effect; inactive = flat fitted curve, though single readings scatter.
Potency is read from the fitted curve at half-maximal effect.

In this assay the target is Ubiquitin carboxyl-terminal hydrolase 1 (Homo sapiens) (UniProt O94782). As to the kind of experiment: Inhibitors of USP1/UAF1: Pilot qHTS (AID 504865). Also: nearly all actives have a fitted effect of over 35% in size. The note with it: purified USP1/UAF1, Ub-rhodamine cleavage fluorescence; series mostly up to 114 µM. In short, it runs like this: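 Enzyme-free wells gave the negative control, while test wells held 1nM USP1/UAF1 preincubated with compound for 15 min at room temperature. Ub-Rho at 150nM final started the reaction, and fluorescence at 480/540 nm was recorded kinetically.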
Sequence of Ubiquitin carboxyl-terminal hydrolase 1 (Homo sapiens) (O94782 whole entry, looked up): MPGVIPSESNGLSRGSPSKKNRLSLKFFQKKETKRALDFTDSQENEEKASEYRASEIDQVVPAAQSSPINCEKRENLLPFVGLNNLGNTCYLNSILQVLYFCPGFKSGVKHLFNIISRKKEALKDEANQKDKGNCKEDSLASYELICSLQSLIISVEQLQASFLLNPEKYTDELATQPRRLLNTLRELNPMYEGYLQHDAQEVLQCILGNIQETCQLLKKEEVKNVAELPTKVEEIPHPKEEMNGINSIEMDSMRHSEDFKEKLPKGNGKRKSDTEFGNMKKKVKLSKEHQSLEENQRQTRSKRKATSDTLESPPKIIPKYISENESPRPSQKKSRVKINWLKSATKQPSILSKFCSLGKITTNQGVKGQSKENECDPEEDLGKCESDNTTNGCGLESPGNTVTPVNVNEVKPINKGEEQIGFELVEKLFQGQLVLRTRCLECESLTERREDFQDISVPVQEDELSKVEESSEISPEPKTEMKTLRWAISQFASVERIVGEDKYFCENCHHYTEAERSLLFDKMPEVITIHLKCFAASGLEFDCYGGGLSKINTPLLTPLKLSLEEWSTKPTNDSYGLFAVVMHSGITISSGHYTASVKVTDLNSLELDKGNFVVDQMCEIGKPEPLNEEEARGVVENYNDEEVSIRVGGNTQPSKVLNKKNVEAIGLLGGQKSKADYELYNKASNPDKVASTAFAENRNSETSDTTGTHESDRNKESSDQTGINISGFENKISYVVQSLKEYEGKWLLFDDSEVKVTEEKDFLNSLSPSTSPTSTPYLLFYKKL
On to `CCCCCCCCCCCCCC[n+]1ccc(C)cc1`, for which the Potency was 56.2 µM (active).

With `CN1Cc2c(N)cccc2C(c2ccccc2)C1` (stereo unspecified), the Potency result was “inactive”.

For the compound `O=C1C(=O)c2ncccc2-c2cccnc21`, the Potency was 50.1 µM (active).

As for `IC(I)I`, the Potency entry was “inactive”.

As to `CCCCCCCCCCCC[n+]1ccc2ccccc2c1`, the Potency was 89.1 µM (active).

On to `O=C(COc1ccc(Cl)cc1)OCCNC12CC3CC(CC(C3)C1)C2`, for which the Potency entry is “inactive”.

Take `C#CCOc1ccc2c(C)cc(=O)oc2c1`: the Potency entry is “inactive”.

Regarding `COC(=O)CCC(=O)CN`, the Potency entry was “inactive”.

With `O=S(=O)(O)c1cc(O)c2c(N=Nc3ccc(Nc4ccccc4)c4c(S(=O)(=O)O)cccc34)cc(S(=O)(=O)O)cc2c1`, the Potency was 11.2 µM (active).

In the case of `CO[C@H](C(=O)[C@@H](O)[C@@H](C)O)C1Cc2cc3cc(O[C@H]4C[C@@H](O[C@H]5C[C@@H](O)[C@H](O)[C@@H](C)O5)[C@@H](O)[C@@H](C)O4)c(C)c(O)c3c(O)c2C(=O)[C@H]1O[C@H]1C[C@@H](O[C@H]2C[C@@H](O[C@H]3C[C@](C)(O)[C@H](O)[C@@H](C)O3)[C@H](O)[C@@H](C)O2)[C@H](O)[C@@H](C)O1` (stereo partly specified), the Potency result was “inactive”.

Turning to `Nc1ncnc2c1ncn2[C@@H]1O[C@H](COP(=O)(O)OP(=O)(O)OP(=O)(O)O)[C@@H](O)[C@H]1O`, the Potency entry was “inactive”.

Consider `CC(NNC(=O)c1ccccc1)c1ccccc1` (stereo unspecified), for which the Potency entry was “inactive”.

Regarding `CCC(=O)NCCC1CCc2ccc3c(c21)CCO3` (stereo unspecified), the Potency result is “inactive”.

For `CCCCCCCCCCCCCCCC(=O)OCC(COC(=O)CCCCCCCCCCCCCCC)OC(=O)CCCCCCCCCCCCCCC`, the Potency result was “inactive”.

For `CCCCCCC(O)C/C=C/CCCCCCCC(=O)O` (stereo unspecified), the Potency entry is “inactive”.

For the compound `NC1C2CN(c3nc4c(cc3F)c(=O)c(C(=O)O)cn4-c3ccc(F)cc3F)CC12` (stereo unspecified), the Potency entry is “inactive”.

For the compound `Cc1cc(/C=C/c2ccc3cc(N(C)C)ccc3[n+]2C)c(C)n1-c1ccccc1`, the Potency is 44.7 µM (active).

Consider `CC1(C)S[C@@H]2[C@H](NC(=O)Cc3ccccc3)C(=O)N2[C@H]1C(=O)O`, for which the Potency result is “inactive”.

On to `C=CCSSSCC=C`, for which the Potency entry is “inactive”.

For the compound `CC(=O)Oc1c(C)cc(OCC(O)CNC(C)C)c(C)c1C` (stereo unspecified), the Potency result is “inactive”.

For `CC(C(=O)O)c1ccc(N2Cc3ccccc3C2=O)cc1` (stereo unspecified), the Potency entry was “inactive”.

As to `Cc1c(C)c2c(c(C)c1O)CC[C@@](C)(CCC[C@@H](C)CCC[C@@H](C)CCCC(C)C)O2`, the Potency result is “inactive”.

For `NC(=O)c1ncn(C2OC(CO)C(O)C2O)n1` (stereo unspecified), the Potency result is “inactive”.

In the case of `C[C@H]1C[C@H]2[C@@H]3CCC4=CC(=O)C=C[C@]4(C)[C@@]3(F)[C@@H](O)C[C@]2(C)[C@@]1(O)C(=O)CO`, the Potency entry is “inactive”.

`O=S(=O)(O)c1ccc2c(N=Nc3ccc(S(=O)(=O)O)c4ccccc34)c(O)c(S(=O)(=O)O)cc2c1`: the Potency was 17.8 µM (active).

`CCCCC(C)(O)C/C=C/[C@H]1[C@H](O)CC(=O)[C@@H]1CCCCCCC(=O)OC` (stereo partly specified): the Potency result was “inactive”.

Consider `CC(=O)Oc1cc(C)c(OC(C)=O)c2ccccc12`, for which the Potency result is “inactive”.

Regarding `CC[N+](C)(C)Cc1ccccc1Br`, the Potency entry was “inactive”.

Take `C[C@@H]1CCC2[C@@H](C)[C@@H](O)O[C@@H]3O[C@@]4(C)CC[C@@H]1[C@@]23OO4` (stereo partly specified): the Potency result was “inactive”.

On to `O=S(=O)(O)O`, for which the Potency result was “inactive”.

`CCCCCCOc1ccc(C(=N)N(CCCC)CCCC)c2ccccc12`: the Potency was 39.8 µM (active).

Consider `CC1(C)S[C@@H]2[C@H](NC(=O)[C@@H](NC(=O)N3CCNC3=O)c3ccccc3)C(=O)N2[C@H]1C(=O)O`, for which the Potency entry is “inactive”.

Consider `COc1ccc2c3c1O[C@H]1C[C@@H](O)C=C[C@@]31CCN(C)C2`, for which the Potency result was “inactive”.

Regarding `CCCC(=O)Nc1ncnc2c1ncn2C1OC2COP(=O)(O)OC2C1OC(=O)CCC` (stereo unspecified), the Potency entry was “inactive”.

As for `COCC(=O)Nc1cc(Sc2ccccc2)ccc1N=C(NC(=O)OC)NC(=O)OC`, the Potency entry was “inactive”.

As to `Nc1c(Br)cc(Br)cc1CNC1CCC(O)CC1` (stereo unspecified), the Potency result is “inactive”.
